Measured values from PubChem BioAssay AID777 (Sanford-Burnham Center for Chemical Genomics, 2007).
The whole screen tested about 96,000 compounds, of which about 19,000 (20%) were called active. Only a sample is shown. Values without a mark were called inactive.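 The calls were made as follows: active = blocking of liver enzyme CYP2C9 beyond about 50% at 5 µM (limit read from the data); inactive = the rest.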

These molecules were tested against Cytochrome P450 2C9 (Homo sapiens) (UniProt P11712) (assay: blockers of cytochrome P450 2C9 activity – biochemical, luminescence, ADME assay, primary screen (AID 777)). Details: CYP2C9 Supersomes, luciferin-H conversion, at 5 µM, active compounds read high.
Cytochrome P450 2C9 (Homo sapiens), sequence (P11712 whole entry, looked up): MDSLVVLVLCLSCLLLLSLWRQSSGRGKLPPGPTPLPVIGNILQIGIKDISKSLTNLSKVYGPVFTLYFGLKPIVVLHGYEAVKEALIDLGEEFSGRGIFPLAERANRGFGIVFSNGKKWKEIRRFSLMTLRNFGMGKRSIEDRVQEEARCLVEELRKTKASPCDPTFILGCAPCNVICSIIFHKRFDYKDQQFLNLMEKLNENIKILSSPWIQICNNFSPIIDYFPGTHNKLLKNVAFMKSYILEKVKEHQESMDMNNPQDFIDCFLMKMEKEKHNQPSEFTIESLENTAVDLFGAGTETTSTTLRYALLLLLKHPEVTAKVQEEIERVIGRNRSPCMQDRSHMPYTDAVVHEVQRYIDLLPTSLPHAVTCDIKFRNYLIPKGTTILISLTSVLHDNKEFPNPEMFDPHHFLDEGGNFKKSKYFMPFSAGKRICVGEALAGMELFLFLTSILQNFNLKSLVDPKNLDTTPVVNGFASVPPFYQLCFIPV

Row | SMILES | inhibition
1 | O=C(CCCN1C(=O)CSc2ncccc21)N1CCN(c2cccc(C(F)(F)F)c2)CC1 | 31.1%
2 | CC(=NCc1ccc2c(c1)OCO2)C1=C(O)c2ccccc2C1=O | 28.1%
3 | CC(C)CNC(=S)NNC(=O)c1ccccc1OC(F)F | 3.6%
4 | Cc1cc2ccccc2n1CCNC(=O)COc1ccc2ccccc2c1 | 33.5%
5 | CCOc1nc(NCCN2CCOCC2)nc(Nc2ccc(C)cc2)n1 | 13%
6 | COc1ccc(CC(=O)c2ccc(O)cc2O)cc1OC | 53.9% (active)
7 | CCOC(=O)/C(C#N)=C/c1ccc(OCC(=O)Nc2ccccc2)c(OC)c1 | 14.7%
8 | CCCCCOC(=O)NCCOC(=O)Nc1ccc(C(=O)OCC)cc1 | 48%
9 | CC(C)OCCCNc1nc2c(c(=O)n(Cc3ccccc3F)c(=O)n2C)n1C | 22.3%
10 | CC(C)C(=O)NC(=S)Nc1ccccc1F | 20.1%
11 | CCCCCN(C(=O)NC(=O)Nc1ccccc1OC)S(C)(=O)=O | 68.3% (active)
12 | CC(=O)c1sc2nc(SCC(=O)N3CCCCC3)[nH]c(=O)c2c1C | 95.6% (active)
13 | Cc1cccc(NC(=O)CSc2nc3c(c(=O)[nH]2)CCCC3)c1C | 35.7%
14 | COc1cc(C(=S)N2CCOCC2)cc(OC)c1OC(=O)c1cc([N+](=O)[O-])cc([N+](=O)[O-])c1 | -5%
15 | CN(Cc1ccccc1)Cc1ccccc1F | -5%
16 | CCOC(=O)Cn1c(-c2cccnc2Cl)nc2ccccc21 | 10.6%
17 | O=C(Nc1cc2c3c(c1)C1CCCC1CN3CC1CCCC21)c1ccc([N+](=O)[O-])cc1 (stereo unspecified) | 96.3% (active)
18 | CCC(c1nnnn1Cc1ccco1)N(CCc1ccccc1)Cc1cc2cccc(C)c2[nH]c1=O (stereo unspecified) | 29%
19 | Cc1ccc(-n2c(=O)cc(N3CCN(Cc4ccccc4)CC3)[nH]c2=O)cc1 | 22.1%
20 | COCCCNC(=O)C1CC(=O)N(CCc2ccccc2)C1 (stereo unspecified) | -3.7%
21 | Cc1noc(C)c1C(=O)Nc1ccccn1 | 3.8%
22 | O=C(CC1Oc2ccccc2NC1=O)NCCCN1CCN(Cc2ccccc2)CC1 (stereo unspecified) | -28.8%
23 | CCn1c(C)nc2c1C(=O)c1ccccc1C2=O | -0.9%
24 | COc1ccccc1-c1n[nH]c2c1[C@H](C)CC[C@H]2C(C)C | 36.5%
25 | CCCCCCCCOC1OC(CO)C(O)C(O)C1NC(C)=O (stereo unspecified) | -2.6%
26 | NC(CSC12CC3CC(CC(C3)C1)C2)C(=O)O (stereo unspecified) | 9.2%

Row | SMILES | inhibition
27 | O=c1c2ccccc2c(-c2ccc(Br)cc2)nn1Cc1ccccc1 | 21.5%
28 | c1cnn(-c2cc(N3CCOCC3)ncn2)c1 | -3.4%
29 | c1ccc(COc2nsnc2N2CCOCC2)cc1 | 30.3%
30 | CCOC(=O)c1nnn(-c2nc(OC)nc(N(C)C)n2)c1-c1ccccc1 | 6.1%
31 | O=c1cc(-c2ccccc2)nc(N2CCCCC2)[nH]1 | -5.8%
32 | O=C(COc1ccccc1)NCc1ccc2c(c1)OCO2 | 32.4%
33 | O=C(CN1C(=O)COc2ccccc21)NCCN1CCc2ccccc2C1 | 25%
34 | CCOc1ccccc1C1NC(=O)NC(C)=C1C(=O)OCc1ccco1 (stereo unspecified) | 75.3% (active)
35 | Cc1cccc(N2CCN(Cc3c(C)n(C)n(-c4ccccc4)c3=O)CC2)c1C | -16.5%
36 | COc1cc(-n2c(C)nc3cc(C(=O)NCc4ccco4)ccc32)cc(OC)c1OC | 8.4%
37 | O=C(CN(c1ccccc1)S(=O)(=O)c1ccc(Cl)cc1)Nc1ccccc1C(=O)N1CCCC1 | 92.2% (active)
38 | Cn1c(Cc2csc(N)n2)nnc1SC/C=C/c1ccccc1 | 27.1%
39 | COC(=O)c1ccc(OC(=O)c2nn(C)cc2Cl)c(OC)c1 | 58.9% (active)
40 | CC(C)c1ccc(/C=C/C(=O)NNC(=O)c2cccnc2)cc1 | 6.3%
41 | CCn1c(Cc2ccccc2)nnc1SCc1nc2ccccc2c(=O)[nH]1 | -61.8%
42 | Cn1c(SCC(=O)NC2CCCCC2)nnc1-c1cc2ccccc2o1 | 9.1%
43 | Cc1cc(C(=O)NCCCc2ccccc2)no1 | 2.4%
44 | Cc1cc(NCc2ccco2)n2c(nc3ccccc32)c1C#N | 20.4%
45 | COC(=O)C(NC(=O)c1ccc(OC)cc1)(Nc1ncc(S(=O)(=O)c2ccc([N+](=O)[O-])cc2)s1)C(F)(F)F (stereo unspecified) | 66.3% (active)
46 | O=C(NCc1ccccc1Cl)c1csc2c1CCCCC2 | -153%
47 | Cc1ccc(C(=O)Nc2nnc(-c3ccncc3)s2)o1 | 93.1% (active)
48 | CCC(=O)Nc1ccc(C(=O)Nc2ccc3c(c2)C(=O)N(CC2CCCO2)C3=O)cc1 (stereo unspecified) | 18.8%
49 | Cc1oc2nc(SCC(=O)NCc3cccnc3)nc(N)c2c1C | 14.4%
50 | COCc1cc(C(C)=O)ccc1OC | -37.2%
51 | CCCNC(=O)CN(Cc1ccccc1F)S(=O)(=O)c1ccc(C)cc1 | 74.3% (active)
